Data taken from PubChem BioAssay (EPA / NIEHS).
Calls of active or inactive are those of the source. How the source made its calls: active means hit-call score of the fitted dose curve at least 0.9, where 1 is the maximum; inactive means score below 0.9.

Test: BSK_LPS_PGE2: BioMAP Diversity Plus: LPS Assay for Prostaglandin E2 (PGE2) Biomarker Activity (AID 2283082)
Settings: primary human HUVEC with PBMC; actives raise or lower the signal
Description: BSK_LPS is a cell-based, multiplexed-readout assay that uses umbilical vein endothelium and peripheral blood mononuclear cells, a human vascular primary cell co-culture, with measurements taken at 24 hours after chemical dosing in a 96-well plate.BSK_LPS_PGE2 is an assay component measured in the BSK_LPS assay. It measures PGE2 antibody related to regulation of gene expression using ELISA technology.Data from the assay component BSK_LPS_PGE2 was analyzed into 1 assay endpoint. This assay endpoint, BSK_LPS_PGE2, was analyzed with bidirectional fitting relative to DMSO as the negative control and baseline of activity. Using a type of binding reporter, gain or loss-of-signal activity can be used to understand changes in the signaling as they relate to the gene PTGER2. Furthermore, this assay endpoint can be referred to as a primary readout, because this assay has produced multiple assay endpoints where this one serves a signaling function. To generalize the intended target to other relatable targets, this assay endpoint is annotated to the gpcr intended target family, where the subfamily is rhodopsin-like receptor.
The levels of cell surface (or secreted, indicated by the prefix "s") biomarker endpoints were measured by ELISA. Overt cytotoxicity to cells in confluent adherent cultures (all systems other than the BT system) was assessed by measuring total protein levels using sulforhodamine B (SRB) staining in parallel cultures at the time of biomarker measurements, indicated as SRB endpoints. For proliferation assays for adherent cell types, individual cell types are cultured at sub-confluence and relative cell numbers quantified by SRB staining at time points optimized for each system (48 h: 3C and CASM3C systems; 72 h: BT and HDF3CGF systems; 96 h: SAg system). SRB was performed by staining cells with 0.1% SRB after fixation with 10% TCA and reading wells at 560 nm.Viability and proliferation of PBMC (T cells) was quantified by Alamar Blue reduction for the SAg and BT systems. For PBMC viability (referred to as PBMC Cytotoxicity within the assay endpoint names), cells were plated (75,000/well in a 96-well plate) and then chemical samples added for 1 h before addition of activators, SEB and TSST-1 (20 ng/mL final concentration each). Cells were incubated for 90 h. Then, Alamar Blue (20 uL/well) (Invitrogen, Cat DAL1100) was added for 6 h, and the plates were read with a fluorescence microplate reader at 546/580 nm (excitation/emission). For PBMC proliferation, cells were plated and activated as above but incubated for only 16 h prior to addition of Alamar Blue. Plates were read after 6 h.

| SMILES | outcome | AC50 |
| --- | --- | --- |
| Nc1nc(N)nc(NC2CC2)n1 | inactive |  |
| CSC1=N[C@@](C)(c2ccccc2)C(=O)N1Nc1ccccc1 |  | 6.96 µM (active) |
| CCOC(=O)CC(SP(=O)(OC)OC)C(=O)OCC (stereo not given) |  | 0.323 µM (active) |
| CCC(=O)Nc1ccc(Cl)c(Cl)c1 |  | 8.77 µM (active) |
| COP(=O)(NC(C)=O)SC (stereo not given) | inactive |  |
| Nc1c(Cl)cc([N+](=O)[O-])cc1Cl | inactive |  |
| CCOP(=O)(NC(C)C)Oc1ccc(SC)c(C)c1 (stereo not given) | inactive |  |
| CC(Oc1cccc(Cl)c1)C(=O)O (stereo not given) | inactive |  |
| Cc1ccn2nc(S(=O)(=O)Nc3c(F)cccc3F)nc2n1 | inactive |  |
| CON=C(C(=O)OC)c1ccccc1CON=C(C)c1cccc(C(F)(F)F)c1 |  | 1.14 µM (active) |
| CC(C)=CC1C(C(=O)OCN2C(=O)C3=C(CCCC3)C2=O)C1(C)C (stereo not given) |  | 4.14 µM (active) |
| S=C1NCCN1 | inactive |  |
| CSc1nnc(C(C)(C)C)c(=O)n1N | inactive |  |
| CCOP(=S)(OCC)OC(Cl)C(Cl)(Cl)Cl (stereo not given) |  | 5.51 µM (active) |
| CCOP(=S)(OCC)Oc1ccc2c(C)c(Cl)c(=O)oc2c1 | inactive |  |
| CC(C)N(C(=O)SCC(Cl)=C(Cl)Cl)C(C)C |  | 34.7 µM (active) |
| COP(=O)(OC)OC(Br)C(Cl)(Cl)Br (stereo not given) | inactive |  |
| CCOP(=O)(SC(C)CC)N1CCSC1=O (stereo not given) | inactive |  |
| CNC(=O)ON=C(SC)C(=O)N(C)C | inactive |  |
| CSc1nc(NC(C)C)nc(NC(C)C)n1 | inactive |  |

| SMILES | outcome | AC50 |
| --- | --- | --- |
| O=C(O)c1cc(Oc2ccc(C(F)(F)F)cc2Cl)ccc1[N+](=O)[O-] |  | 16.4 µM (active) |
| CC1=NNC(=O)N(/N=C/c2cccnc2)C1 | inactive |  |
| CCCSP(=O)(OCC)SCCC | inactive |  |
| CC(COc1ccc(Oc2ccccc2)cc1)Oc1ccccn1 (stereo not given) |  | 3.97 µM (active) |
| CCOP(=O)(OCC)Oc1cc(C)nc(C(C)C)n1 | inactive |  |
| COc1cc(OC)nc(Sc2cccc(Cl)c2C(=O)O)n1 | inactive |  |
| CN1COCN(Cc2cnc(Cl)s2)C1=N[N+](=O)[O-] | inactive |  |
| CN(C)[C@@H]1C(=O)C(C(N)=O)=C(O)[C@@]2(O)C(=O)C3=C(O)c4c(O)cccc4[C@@](C)(O)[C@H]3[C@H](O)[C@@H]12 | inactive |  |
| C[N+]1(C)CCCCC1 | inactive |  |
| CCC(CC)Nc1c([N+](=O)[O-])cc(C)c(C)c1[N+](=O)[O-] | inactive |  |
| CCCCSP(=O)(SCCCC)SCCCC |  | 29.7 µM (active) |
| CNC(=O)Oc1cccc2c1OC(C)(C)O2 | inactive |  |
| CCCCOC(=O)[C@@H](C)Oc1ccc(Oc2ccc(C#N)cc2F)cc1 | inactive |  |
| CCCCOC(=O)c1ccccc1C(=O)O | inactive |  |
| CCCSP(=O)(OCC)Oc1ccc(Br)cc1Cl (stereo not given) | inactive |  |
| CCCCN(CC)c1c([N+](=O)[O-])cc(C(F)(F)F)cc1[N+](=O)[O-] | inactive |  |
| CCOP(=S)(Oc1cnc(C(C)(C)C)nc1)OC(C)C (stereo not given) |  | 31.8 µM (active) |
| C#CC(C)(C)NC(=O)c1cc(Cl)cc(Cl)c1 | inactive |  |
| CCc1cccc(CC)c1N(COC)C(=O)CCl | inactive |  |
| CCOC(=O)COc1cc(-c2nn(C)c(OC(F)F)c2Cl)c(F)cc1Cl | inactive |  |
